Among the data in the supplement of paper PMC10646978 are NF-kB reporter, IRF reporter and viability score values, retold here.

± gives the standard deviation.

What all share (conditions): modulator concentration 10 µM
The test system of experiment [1] is RAW-Dual (murine macrophage reporter line). As to the kind of experiment: NF-kB reporter (SEAP) activity fold change vs agonist alone; higher = enhanced NF-kB activity. In outline: (§1)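 RAW-Dual murine macrophage reporter cells were seeded at 50 000 per well in 384-well plates and pre-incubated 1 hour at 37 °C with compound pin-transferred to 10 μM final. After 1 hour, a PRR agonist was added and cells incubated overnight. Supernatant NF-κB (SEAP, QUANTI-Blue, 620 nm absorbance) and IRF (Lucia luciferase, QUANTI-Luc, luminescence) signals were divided by the mean agonist-only control on the same plate to give fold change. Two replicate plates were averaged, with errors by propagation.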

Experiment [2] has the same test system. The experiment in a line: IRF reporter (Lucia luciferase) activity fold change vs agonist alone; higher = enhanced IRF activity. An outline of the steps: as §1
For experiment [3] the test system is unchanged. The experiment in a line: viability score (confluency relative to resting cells, overnight) (fraction); higher = more viable, active = viable (0.7 or more). An outline of the steps: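 A compound met the cutoff when both of two confluency masks exceeded 70% of resting cells. Those masks were made with IncuCyte software from IncuCyte images of RAW-Dual macrophages treated overnight at 10 μM final. This is the basis of the viability score, which is confluency relative to resting cells.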

[4] abbreviates: agonist: CpG ODN 1826 0.5 ug/mL.

For `COc1cccc2c1C(=O)c1c(O)c3c(c(O)c1C2=O)C[C@@](O)(C(=O)CO)C[C@@H]3O[C@@H]1C[C@H](N)[C@@H](O)[C@H](C)O1` [Prestw-1752], the NF-kB reporter in experiment [1] (setting [4]) was found to be 0.219 ± 0.025; in experiment [1] (agonist: LPS 0.1 ug/mL), 0.0896 ± 0.013; in experiment [1] (agonist: MPLA […]) it was 0.169 ± 0.016. For the same compound, the IRF reporter is 0.264 ± 0.011 in experiment [2] (agonist: 3'3'-cGAMP 10 ug/mL), 0.185 ± 0.05 in experiment [2] (agonist: LPS 0.1 ug/mL) and 0.33 ± 0.053 in experiment [2] (agonist: MPLA […]). For the same compound, in experiment [3], the viability score is 0.458 (inactive).
Turning to `CN1CCN(c2ccc(-c3cccc(NC(=O)COc4ccc(Cl)cc4)c3)nn2)CC1`, the values for the NF-kB reporter in experiment [1] (setting [4]), in experiment [1] (agonist: LPS 0.1 ug/mL) and in experiment [1] (agonist: MPLA […]) were 0.24 ± 0.029, 0.966 ± 0.053 and 0.891 ± 0.021, respectively. The IRF reporter in experiment [2] (agonist: 3'3'-cGAMP 10 ug/mL) amounted to 0.572 ± 0.032; in experiment [2] (agonist: LPS 0.1 ug/mL), 0.946 ± 0.057; in experiment [2] (agonist: MPLA […]) it was 0.966 ± 0.081. The viability score in experiment [3] was 0.97 (active).
For `Cc1ccc(CCC(=O)N2CC(N3C(=O)C4CC=CCC4C3=O)C2)cc1F` (stereo unspecified), the NF-kB reporter in experiment [1] (setting [4]) worked out at 0.728 ± 0.26; in experiment [1] (agonist: LPS 0.1 ug/mL) it was 1.1 ± 0.1; in experiment [1] (agonist: MPLA […]), 1 ± 0.044. The figures for the IRF reporter in experiment [2] (agonist: 3'3'-cGAMP 10 ug/mL), in experiment [2] (agonist: LPS 0.1 ug/mL) and in experiment [2] (agonist: MPLA […]) were 0.741 ± 0.037, 1.05 ± 0.12 and 0.87 ± 0.092, respectively. For the same compound, the viability score in experiment [3] is 1 (active).
Consider `COc1ccc(-c2oc3ccc(OC)cc3c2C(=O)Nc2ccccc2Cl)cc1`, for which the results for the NF-kB reporter in experiment [1] (setting [4]), in experiment [1] (agonist: LPS 0.1 ug/mL) and in experiment [1] (agonist: MPLA […]) were 0.872 ± 0.051, 1.05 ± 0.11 and 1.42 ± 0.041, respectively. Further, the results for the IRF reporter in experiment [2] (agonist: 3'3'-cGAMP 10 ug/mL), in experiment [2] (agonist: LPS 0.1 ug/mL) and in experiment [2] (agonist: MPLA […]) were 0.756 ± 0.052, 0.865 ± 0.062 and 1.84 ± 0.28, respectively. Besides, in experiment [3], the viability score was 1 (active).
Consider `COc1ccc(S(=O)(=O)N(CC(=O)Nc2ccccc2F)c2ccc(C)cc2)cc1OC`, for which the results for the NF-kB reporter in experiment [1] (setting [4]), in experiment [1] (agonist: LPS 0.1 ug/mL) and in experiment [1] (agonist: MPLA […]) were 0.984 ± 0.087, 0.987 ± 0.057 and 0.933 ± 0.059, respectively. Further, the IRF reporter in experiment [2] (agonist: 3'3'-cGAMP 10 ug/mL) was found to be 0.979 ± 0.024; in experiment [2] (agonist: LPS 0.1 ug/mL), 1.54 ± 0.12; in experiment [2] (agonist: MPLA […]), 1.16 ± 0.26. The viability score in experiment [3] was 1.01 (active).
On to `Cl.Fc1ccc([C@@H]2CCNC[C@H]2COc2ccc3c(c2)OCO3)cc1`, for which the results for the NF-kB reporter in experiment [1] (setting [4]), in experiment [1] (agonist: LPS 0.1 ug/mL) and in experiment [1] (agonist: MPLA […]) were 0.575 ± 0.05, 1 ± 0.051 and 1.23 ± 0.069, respectively. Besides, the IRF reporter was 1.11 ± 0.072 in experiment [2] (agonist: 3'3'-cGAMP 10 ug/mL), 1.05 ± 0.055 in experiment [2] (agonist: LPS 0.1 ug/mL) and 1.04 ± 0.2 in experiment [2] (agonist: MPLA […]). Besides, in experiment [3], the viability score is 0.253 (inactive).
With `O=C(Nc1cc(C(F)(F)F)cc(C(F)(F)F)c1)c1cc(Br)ccc1Cl`, the values for the NF-kB reporter in experiment [1] (setting [4]), in experiment [1] (agonist: LPS 0.1 ug/mL) and in experiment [1] (agonist: MPLA […]) were 0.966 ± 0.11, 1.02 ± 0.066 and 0.912 ± 0.059, respectively. The IRF reporter in experiment [2] (agonist: 3'3'-cGAMP 10 ug/mL) worked out at 0.693 ± 0.043; in experiment [2] (agonist: LPS 0.1 ug/mL), 1.52 ± 0.2; in experiment [2] (agonist: MPLA […]) it was 1.05 ± 0.2. Besides, the viability score in experiment [3] is 1.01 (active).
Regarding `CCCNS(=O)(=O)Nc1ncnc(OCCOc2ncc(Br)cn2)c1-c1ccc(Br)cc1`, the NF-kB reporter was found to be 0.775 ± 0.21 in experiment [1] (setting [4]), 0.995 ± 0.074 in experiment [1] (agonist: LPS 0.1 ug/mL) and 1.16 ± 0.1 in experiment [1] (agonist: MPLA […]). The IRF reporter in experiment [2] (agonist: 3'3'-cGAMP 10 ug/mL) amounted to 0.417 ± 0.047; in experiment [2] (agonist: LPS 0.1 ug/mL), 0.383 ± 0.083; in experiment [2] (agonist: MPLA […]), 0.465 ± 0.062. For the same compound, the viability score in experiment [3] was 0.953 (active).
For the compound `O=C(c1ccc(Cl)cc1)c1ccc(N2CCOCC2)c([N+](=O)[O-])c1`, the results for the NF-kB reporter in experiment [1] (setting [4]), in experiment [1] (agonist: LPS 0.1 ug/mL) and in experiment [1] (agonist: MPLA […]) were 0.696 ± 0.061, 1.04 ± 0.08 and 0.735 ± 0.044, respectively. Also, the figures for the IRF reporter in experiment [2] (agonist: 3'3'-cGAMP 10 ug/mL), in experiment [2] (agonist: LPS 0.1 ug/mL) and in experiment [2] (agonist: MPLA […]) were 1.11 ± 0.027, 1.62 ± 0.24 and 1.41 ± 0.24, respectively. Further, in experiment [3], the viability score was 1 (active).
As to `Cc1ccc(C2(c3ccc(C)cc3)CC2C(=O)Nc2ccncc2)cc1` (stereo unspecified), the values for the NF-kB reporter in experiment [1] (setting [4]), in experiment [1] (agonist: LPS 0.1 ug/mL) and in experiment [1] (agonist: MPLA […]) were 0.811 ± 0.095, 0.865 ± 0.076 and 0.908 ± 0.033, respectively. Also, the IRF reporter in experiment [2] (agonist: 3'3'-cGAMP 10 ug/mL) stood at 0.764 ± 0.045; in experiment [2] (agonist: LPS 0.1 ug/mL) it was 1.04 ± 0.09; in experiment [2] (agonist: MPLA […]), 1.02 ± 0.074. Besides, in experiment [3], the viability score was 1 (active).
Regarding `CCOC(=O)C1=C(C)OC(N)=C(C#N)C1c1cc(C)c(OC)cc1C` (stereo unspecified), the NF-kB reporter in experiment [1] (setting [4]) worked out at 0.925 ± 0.073; in experiment [1] (agonist: LPS 0.1 ug/mL) it was 1.01 ± 0.11; in experiment [1] (agonist: MPLA […]), 0.898 ± 0.056. For the same compound, the IRF reporter in experiment [2] (agonist: 3'3'-cGAMP 10 ug/mL) amounted to 0.66 ± 0.11; in experiment [2] (agonist: LPS 0.1 ug/mL), 0.987 ± 0.089; in experiment [2] (agonist: MPLA […]) it was 0.935 ± 0.17. The viability score in experiment [3] was 1 (active).
Regarding `Cc1cccc(NC(=O)CSc2nc(N3CCCCC3)nc3ccccc23)c1`, the NF-kB reporter is 0.963 ± 0.088 in experiment [1] (setting [4]), 1.11 ± 0.092 in experiment [1] (agonist: LPS 0.1 ug/mL) and 0.98 ± 0.13 in experiment [1] (agonist: MPLA […]). For the same compound, the IRF reporter is 0.955 ± 0.055 in experiment [2] (agonist: 3'3'-cGAMP 10 ug/mL), 1.22 ± 0.13 in experiment [2] (agonist: LPS 0.1 ug/mL) and 1.43 ± 0.26 in experiment [2] (agonist: MPLA […]). Moreover, in experiment [3], the viability score was 0.993 (active).
For `Cc1ccc(Nc2nccc(N(C)c3ccc4c(C)n(C)nc4c3)n2)cc1S(N)(=O)=O`, the NF-kB reporter in experiment [1] (setting [4]) is 0.71 ± 0.11; in experiment [1] (agonist: LPS 0.1 ug/mL) it was 1.84 ± 0.36; in experiment [1] (agonist: MPLA […]), 2.52 ± 0.16. Further, the IRF reporter was 0.146 ± 0.014 in experiment [2] (agonist: 3'3'-cGAMP 10 ug/mL), 0.835 ± 0.15 in experiment [2] (agonist: LPS 0.1 ug/mL) and 1.18 ± 0.14 in experiment [2] (agonist: MPLA […]). The viability score in experiment [3] is 0.78 (active).
